Vaccinia stage: blocks a specific stage of Vaccinia orthopoxvirus infection; activity change (mCherry), % (no concentration beside the values); Vaccinia-infected cells, mCherry/Venus stage reporter fluorescence; hits give low values; 89,000 tested, 0.01% active; AID 1053133; in the data active = activity change below about -37%, passing the limit was not always enough; tested in A549 cells
* marks the source's active call; other numbers are inactive results. This is one part of a sample in which hits are shown more often than they occur.

SMILES	Vaccinia stage
C[C@H]1CN([C@@H](C)CO)S(=O)(=O)c2ccc(-c3cccc(C#N)c3)cc2O[C@@H]1CN(C)Cc1cccc(F)c1	-14
O=C(CN1CCOCC1)N1CC2(C1)[C@H](c1ccccc1)[C@@H](CO)N2Cc1ccccc1	23
COc1ccc2c3c([nH]c2c1)[C@@H](CO)N(C)CC31CN(S(=O)(=O)c2ccc(C)cc2)C1	-14
C[C@@H]1CN([C@@H](C)CO)C(=O)c2cc(C#CCN(C)C)cnc2O[C@H]1CN(C)C(=O)c1ccc2c(c1)OCO2	-7
Cc1noc(C)c1NC(=O)N(C)C[C@H]1OCCCC[C@H](C)Oc2ccc(NC(=O)Cc3ccccc3)cc2C(=O)N([C@@H](C)CO)C[C@H]1C	28
CO[C@@H]1CN(C)C(=O)c2ccc(NC(=O)c3ccc(F)cc3)cc2OC[C@H](C)N(C(=O)c2ccc(F)cc2)C[C@H]1C	-3
COc1ccccc1CN1CC[C@@H]2[C@@H](CO)Nc3ccc(-c4ccc(C(=O)N(C)C)cc4)cc3[C@@H]21	-39*
C[C@@H]1CN([C@@H](C)CO)C(=O)Cc2cc(NC(=O)NC3CCCCC3)ccc2O[C@H]1CN(C)S(=O)(=O)c1ccc(F)cc1	-8
COc1ccccc1CN1CC[C@H]2[C@H](CO)Nc3ccc(-c4ccc(C(=O)N(C)C)cc4)cc3[C@H]21	-40*
C[C@@H]1CN([C@@H](C)CO)C(=O)c2cc(C#CCN(C)C)cnc2O[C@H]1CN(C)Cc1ccccc1	8
CC(=O)N1[C@H](CO)[C@@H](c2ccccc2)C12CN(Cc1nccs1)C2	0
O=C(C[C@H]1C[C@@H]2c3cc(NC(=O)CC4CC4)ccc3O[C@@H]2[C@@H](CO)O1)NCc1ccccn1	9
O=C(NCc1nc2ccccc2[nH]1)C1=C[C@@H](c2coc3ccccc3c2=O)C[C@@H](OCCCCO)O1	6
CCS(=O)(=O)N1[C@@H](CO)[C@@H](c2ccccc2)C12CN(C(=O)C1CCCCC1)C2	12
CO[C@H]1CN(C)C(=O)c2ccc(NC(=O)Nc3cccc(F)c3)cc2OC[C@H](C)N(C)C[C@@H]1C	-23
CN1C(=O)c2cc(NC(=O)c3cnccn3)ccc2OC[C@@H]2O[C@@H](CC(=O)N[C@@H]3CCN(Cc4ccccc4)C3)CC[C@H]21	24
C[C@@H]1CN([C@@H](C)CO)C(=O)c2cccc(NC(=O)c3nc4ccccc4s3)c2O[C@H]1CN(C)S(C)(=O)=O	5
COc1ccc2c3c([nH]c2c1)[C@H](CO)N(C(=O)NC(C)C)CC31CN(C(=O)c2cnccn2)C1	26
O=C(C[C@@H]1CC[C@@H](NC(=O)c2ccncc2)[C@@H](CO)O1)Nc1ccc(-c2ccccc2)cc1	-22
C[C@@H]1CN([C@@H](C)CO)C(=O)c2cccc(NC(=O)Nc3ccc(F)cc3)c2O[C@@H]1CN(C)Cc1ccc(C(=O)Nc2ccccc2N)cc1	3
